Results taken from PubChem BioAssay AID504842 (National Center for Advancing Translational Sciences (NCATS), 2011).
Hit rate of the full screen: of about 330,000 compounds, about 100 (0.03%) were called active. About 1% were inconclusive and are not listed. The call rests on the fitted dose curve; in most records, active means well fitted inhibition curve with a large enough effect; inconclusive means small, poorly fitted or top-dose-only effect; inactive means flat fitted curve, though single readings scatter. What follows is part of a selection rich in actives, with near analogues and random picks from the rest.

system: Chaperonin Mm-Cpn (Methanococcus maripaludis); assay: Inhibitors of TCP-1 ring complex (TRiC) of Methanococcus maripaludis (MmCpn): qHTS; details: purified Mm-Cpn ATPase, ADP Transcreener TR-FRET; series mostly up to 76.9 µM; further: nearly all actives have a fitted effect of over 80% in size;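 on Potency: enzyme at 25 nM with ATP substrate at 10 µM during the reaction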
From the text: The eukaryotic chaperonin TRiC (for TCP-1 ring complex) is an essential and conserved chaperone required for the folding and activation of 10-15% of the proteins encoded by the human genome. […] The TRiC complex consist of two stacked 7-9 membered rings, each containing a central cavity. Substrates are folded within the cavity in an ATP-dependent manner. TRiC is a complex of eight different, essential proteins. As each of the genes encoding the eight subunits is essential for cell viability and no protocol has been developed to over-express this enzyme to high levels. That is why several groups studying the TRiC chaperonin have turned to the archaeal homolog of TRiC, Methanococcus maripaludis (Mm-CPN), and have used this enzyme as a model system for the study of the type II chaperonin family. Small molecule inhibitors of the Mm-CPN enzyme would be extremely useful to study the mechanism of chaperonin activity. Importantly, TRiC and Mm-CPN both require ATP hydrolysis for function. Furthermore, the ATP binding sites are highly conserved among these type II chaperonins. This provides us with an easy, well tested and straightforward assay to identify inhibitors of chaperonin activity. The Mm-CPN assay was developed in 1536-well plate format using the HTRF Transcreener ADP assay kit (Cisbio, Bedford, MA). This assay applied the time resolved fluorescence resonance energy transfer (TR-FRET) principle. ATP in the presence of Mm-CPN is converted to ADP + Pi. An antibody labeled with Eu3+-Cryptate specific and bound to ADP labeled with […] (d2) competes with the unlabeled ADP generated by Mm-CPN. The resulting TR-FRET signal is inversely proportional to the concentration of ADP in the sample. In this assay a reduction in TR-FRET signal is observed with ATP turnover. NIH Chemical Genomics Center [NCGC] NIH Molecular Libraries Probe Centers Network [MLPCN] MLPCN Grant: DA030554-01A1 Assay Submitter (PI): Judith Frydman, Stanford University
Purified Mm-CPN was supplied by the laboratory of Dr. Judith Frydman. Protein samples were stored at -80C as single use aliquots. Protein was thawed in ambient temperature water bath and placed on ice once thawed. Buffer was prepared fresh day of screen. The buffer composition below was used to prepare the working solution of the Mm-CPN protein and ATP substrate. The buffer is comprised of 30 mM TRIS pH 7.4, 100mM KCl, 5mM MgCl2, and 1mM DTT. A final concentration of 25nM Mm-CPN and 10uM ATP per well were used in the screen. Instructions according to the manufacturer were followed for the ADP Transcreener kit. Used 1536 well Greiner white, medium binding (MB), solid bottom plates. Plates were read on the PerkinElmer EnVision plate reader using Excitation = 320 nm and Emission = […], 665 nm. Protocol- 1.Dispense 1.5ul per well of working [Mm-CPN] = 50nM (or 75 ng / well) 2.Spin plate at 1000 rpm for 30 seconds 3.23nl of compound transferred per well 4.Incubate at 37degC for 10 minutes 5.Dispense 1.5ul per well of working [ATP] = 20uM 6.Incubate at 37degC for 30 minutes 7.Dispense 3ul per well of Anti-ADP Cryptate / ADP-d2 mix (prepared as instructed by Cisbio) 8.Incubate at ambient for 30 minutes 9.Read using EnVision
On the % scale 0 is the no-effect control and ±100 the full control effect; potency means the concentration at half of the fitted maximal effect.

Potency, inactive:
O=S1(=O)CCC(NC(=S)SCc2ccccc2Br)C1 (configuration not stated)
CCOc1ccccc1N1CCN(C(=O)c2ccc3[nH]c(C)c(C)c3c2)CC1
CC(C)CNC(=O)/C=C/C(=O)O
CSc1nc2ccccc2cc1/C=C(\C#N)c1ccc(Cl)cc1Cl
Cc1ccc(-n2nc3c(=O)n(C(C)C(=O)NCc4ccc5c(c4)OCO5)nc(C)c3c2C)cc1 (configuration not stated)
O=C(CCl)Nc1ccc(Sc2ccc(NC(=O)CCl)cc2)cc1
Cn1c2cc(B(O)O)sc2c2cnn(Cc3ccccc3F)c(=O)c21
Cc1nc(-c2ccc(F)cc2)c(CC(=O)Nc2cccc(S(=O)(=O)N3CCOCC3)c2)s1
O=C(CSc1nnc(CN2CCCC2)n1-c1ccc(F)cc1)c1ccc2c(c1)OCO2
CCCSC1=C(C#N)C(c2ccccc2C)C(C(=O)OC)C(=O)N1 (configuration not stated)
CCOc1ccc(NC(=O)CN(C)C(=O)CSc2ccccc2)cc1OCC
CSCC[C@H](NC(=O)CCCn1nnc2ccccc2c1=O)C(=O)O
CC(OC(=O)Cc1ccc(F)cc1)C(=O)N1CCc2ccccc21 (configuration not stated)
COc1cccc(-n2c(N)cc(=O)nc2SCC(=O)Nc2cc(C)on2)c1
Cn1c(=O)n(C)c2cc(CNc3ccc(N4CCOCC4)c(C(=O)O)c3)ccc21
Cn1c(=O)c([N+](=O)[O-])c(Oc2ccccc2)c2ccccc21
COc1ccc(OC)c(S(=O)(=O)N(C)CC(=O)N2CCN(c3ccccc3)CC2)c1
CCCN1CCn2c3c(c4cc(Br)ccc42)CCCC31 (configuration not stated)
Cc1ccc(S(=O)(=O)N(Cc2cccc([N+](=O)[O-])c2)C(=O)N2CCN(C)CC2)cc1
c1csc(-c2nnc(COc3ccc4c(c3)OCO4)o2)c1
O=S(=O)(Nc1ccc(Oc2ncccn2)c(Cl)c1)c1ccc(F)cc1
CCCOC1CCCN(C(=O)c2cc(COc3cncc(Cl)c3)on2)C1 (configuration not stated)
CCOCc1c(C(=O)N2CCN(Cc3ccc(Br)s3)CC2)oc2ccccc12
O=C(CN1CCCSc2ccccc21)N1CCN(S(=O)(=O)c2ccccc2)CC1
CCCCN(CCCC)CCC(O)c1cc2c(Cl)cc(Cl)cc2c2cc(C(F)(F)F)ccc12 (configuration not stated)
CSCCC(NC(=O)c1ccccc1)C(=O)N1CCN(Cc2ccc(Cl)cc2)CC1 (configuration not stated)
COc1ccc(-n2c(C)nn(CC3CC3)c2=O)cc1
CCOC(=O)CN1C(=O)N[C@@H](c2ccc(Br)cc2)C(C(C)=O)=C1C
Cc1nn(-c2ccccc2)nc1C(=O)OCC(=O)N1CCCCC1C (configuration not stated)
Cc1ccc(S(=O)(=O)N2CCCCC2)cc1NC(=O)CCNC(=O)c1ccccc1
CCn1c(=O)c(=O)n(CC)c2cc(N3CCCCC3)c(NC(=O)c3ccc(Cl)cc3)cc21
Cn1c(N)c(C(=O)COC(=O)c2cccc(S(=O)(=O)N3CCOCC3)c2)c(=O)n(C)c1=O
CCOc1ccc(C(CCc2ccccc2)NC(=O)c2ccc(OC)c(OC)c2)cc1OCC (configuration not stated)
CC(C)(CNC(=O)Cc1ccc(Cl)cc1Cl)N1CCOCC1
CCOC(=O)c1c(CNCc2ccccc2F)c2sc(C)cc2n1C
CCOC(=O)C1=C(CSc2nnnn2C)N(C)C(=O)NC1c1ccccc1 (configuration not stated)
Cc1ccc(NS(=O)(=O)c2ccc3c(c2)CC(=O)N3)cc1Cl
CCCOC1CCCN(Cc2cn(C)nc2-c2ccccc2F)C1 (configuration not stated)
CCOc1ccccc1NS(=O)(=O)c1cc2c3c(c1)C(C)C(=O)N3CCC2 (configuration not stated)
CCn1cc(C(=O)NCc2ccc(OC)cc2OC)c(=O)c2ccc(C)nc21
COCCn1c(SCC(=O)N2CCCCCC2)nc2c(c1=O)SCC2
CCOC(=O)c1ccccc1NC(=O)COC(=O)C(Cc1c[nH]c2ccccc12)NC(C)=O (configuration not stated)
Cc1cc(=O)oc2cc(OCC(=O)Nc3nnc(C4CC4)s3)ccc12
CC(C)CNC(=O)C(=O)Nc1ccc(N(C)C)cc1
CC(C)C(NC(=O)c1c(F)cccc1F)C(=O)NCc1ccncc1 (configuration not stated)
CCOc1ccc(NC(=O)CN(C)C(=O)c2cccc(S(=O)(=O)N3CCCC3)c2)cc1OCC
Cc1cccc(N(Cc2ccccc2)C(=O)c2ccccc2F)c1
CCOC(=O)Cc1csc(SCc2cc(=O)oc3cc(O)ccc23)n1
CC(=O)Nc1cccc(C(=O)OCC(=O)NCc2cc(C)c(O)c(C)c2)c1
CCc1ccc(Nc2nnc(SCC(=O)c3ccc4c(c3)NC(=O)CO4)s2)cc1
CC1CCCCC1NC(=O)CSc1nnc(-c2ccncc2)n1CCCN(C)C (configuration not stated)
CC(=O)N(C)c1ccc(NC(=O)C(F)(F)F)cc1
FC(F)(F)c1ccc(CN2C[C@@H]3C(c4ccccc4)C4(c5ccccc5)CC3(C4)[C@H]2c2ccccc2)cc1 (some centres not stated)
CCOC(=O)c1sc(NC(=O)CSc2nc3c(c(=O)n2-c2ccccc2)SCC3)c(C(=O)OCC)c1C
Cc1ccc(-n2nc(C)c(C(=O)O)c2-n2cccc2)cc1
O=C(Cn1nc([N+](=O)[O-])nc1Br)NC1CCCCC1
Cc1cc(S(=O)(=O)NCc2ccccn2)c(Cl)cc1Cl
Cc1cc(Cl)ccc1NNC(=O)c1snnc1C
Cc1ccc2nc(SCc3nnc(-c4ccccc4[N+](=O)[O-])o3)c(C#N)cc2c1
CSc1nc(-c2ccco2)nn1C(=O)c1ccccc1Cl
CCc1nnc(NC(=O)C2CCN(C(=O)c3ccccc3C)CC2)s1
Cc1ccc(NC(=O)Nc2cccnc2)cc1
O=C(COC(=O)Cn1[nH]c(=O)c2ccccc2c1=O)Nc1ncc(Cl)cc1Cl
COC(=O)c1sc2[nH]c(=S)n(N)c(=O)c2c1C
Cn1c2ccc(F)cc2c2nnc(NN)nc21
CC(C)OC(=O)C(C#N)c1nc2ccccc2nc1N1CCN(Cc2ccc3c(c2)OCO3)CC1 (configuration not stated)
C/C=N/N(c1ccccc1)c1ccccc1
Cc1cc(NC(=O)/C=C/C(=O)N(c2ccccc2C)C(C(=O)NC2CCCC2)c2ccc(F)cc2)no1 (configuration not stated)
Cc1cccc(N2CCN(S(=O)(=O)c3ccc4[nH]c(=O)c(=O)[nH]c4c3)CC2C)c1 (configuration not stated)
CCCCc1ccc(NC(=O)CN2C(=O)NC(Cc3ccccc3)C2=O)cc1 (configuration not stated)
CC(=O)Nc1cccc2c1[n+]([O-])c(C)c(C)[n+]2[O-]
O=C(CCC(=O)Nc1ccccc1)N/N=C/c1ccccc1F

Potency, active:
COc1ccccc1-c1sc2ccccc2c1-c1ccc(C(C)=O)cc1 31.6 µM
CCOC(=O)Cc1csc(NC(=O)COc2ccc3c(C)cc(=O)oc3c2)n1 44.7 µM
CCc1ccc(Nc2n[n+](-c3ccccc3)c(-c3cccc(Cl)c3Cl)s2)cc1 56.2 µM

activity, negative = inhibition, inactive:
COc1ccc2c3c(c(=O)oc2c1)C1O[C@](CCCCN2C(=O)c4ccccc4C2=O)(Cc2c1ccc1ccccc21)O3 1.5% [at 15.4 µM]
Cc1cc2c(c(=O)n1Cc1ccccc1)C1O[C@](CCCCN3C(=O)c4ccccc4C3=O)(Cc3ccccc31)O2 -15.5% [at 15.4 µM]
